PubChem BioAssay (NCATS)
Values joined by “and” are separate entries in the source; they are usually repeats but may differ in a detail not shown here. Identical values can stand only once. Records with an inconclusive call do not appear. Active and inactive are the calls of the source. Unless noted, the call rests on the fitted dose curve; in most records, active means well fitted curve in the direction sought with a large enough effect; inconclusive means small, poorly fitted or top-dose-only effect, or another doubt; inactive means no such curve, though single readings can be large; an effect the other way counts as inactive or inconclusive.

Columns and labels:
[1] = target: Retinoic acid receptor RXR-alpha (Homo sapiens) (UniProt P19793); test: qHTS assay for small molecule antagonists of retinoid X receptor alpha signaling (AID 588546; active means well fitted inhibition curve with a large enough effect in the signal ratio, with a control signal flat, not every such curve was filed as active; the % refers to the signal ratio; further: potency means the concentration at half of the fitted maximal effect;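 on max response: cells stimulated with 9-cis-retinoic acid as agonist; on the % scale 0 is the no-effect control and ±100 the full control effect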); settings: HEK293T RXRa-UAS-bla, beta-lactamase ratio, antagonist mode
Sequence of Retinoic acid receptor RXR-alpha (Homo sapiens) (P19793 whole entry, looked up): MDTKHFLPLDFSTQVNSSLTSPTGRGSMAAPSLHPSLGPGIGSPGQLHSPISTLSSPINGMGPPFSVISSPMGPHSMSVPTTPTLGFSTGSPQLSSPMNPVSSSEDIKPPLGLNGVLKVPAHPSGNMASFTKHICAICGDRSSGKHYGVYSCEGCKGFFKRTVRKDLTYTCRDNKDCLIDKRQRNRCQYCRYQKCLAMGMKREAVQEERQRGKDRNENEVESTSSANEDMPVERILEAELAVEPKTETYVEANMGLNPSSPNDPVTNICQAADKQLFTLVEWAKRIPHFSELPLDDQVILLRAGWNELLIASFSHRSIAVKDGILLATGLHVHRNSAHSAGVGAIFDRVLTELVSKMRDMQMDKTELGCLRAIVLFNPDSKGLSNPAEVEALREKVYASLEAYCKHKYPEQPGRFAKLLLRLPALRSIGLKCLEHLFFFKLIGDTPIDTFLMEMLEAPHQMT
Procedure, shortened: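 Beta-lactamase reporter inhibition, read as CCF4 fluorescence ratio (ex 405, em 460/530 nm) after 2 h at RT. HEK293T UAS-bla cells, 2500/well, were stimulated with 9-cis-RA at 500 or 100 nM final alongside test compound for 18 h at 37 C.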

[2] = target: Thyroid hormone receptor beta (Homo sapiens) (UniProt P10828); test: qHTS assay for small molecule antagonists of thyroid hormone receptor beta signaling (AID 588547; active means well fitted inhibition curve with a large enough effect in the signal ratio, with a control signal flat, not every such curve was filed as active; the % refers to the signal ratio;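 further: cells stimulated with 0.4 nM T3 agonist during compound exposure; on the % scale 0 is the no-effect control and ±100 the full control effect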); settings: TR-UAS-bla HEK293, beta-lactamase ratio, antagonist mode, 18 h
Sequence of Thyroid hormone receptor beta (Homo sapiens) (P10828 whole entry, looked up): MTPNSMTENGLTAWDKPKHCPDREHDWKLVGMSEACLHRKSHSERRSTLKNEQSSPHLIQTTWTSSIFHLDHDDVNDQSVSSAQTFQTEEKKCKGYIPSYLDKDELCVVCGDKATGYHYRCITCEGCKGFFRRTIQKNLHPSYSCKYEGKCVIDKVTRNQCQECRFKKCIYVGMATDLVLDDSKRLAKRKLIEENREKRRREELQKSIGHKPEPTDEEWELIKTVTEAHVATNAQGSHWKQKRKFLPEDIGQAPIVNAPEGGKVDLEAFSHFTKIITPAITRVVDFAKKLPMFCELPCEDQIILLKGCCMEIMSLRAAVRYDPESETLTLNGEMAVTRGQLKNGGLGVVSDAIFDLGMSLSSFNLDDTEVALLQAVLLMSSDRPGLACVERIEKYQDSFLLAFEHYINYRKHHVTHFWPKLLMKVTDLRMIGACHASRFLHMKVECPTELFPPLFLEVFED
Procedure, shortened: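 Inhibition of T3-driven (0.4nM final) beta-lactamase reporter activity was measured over 0.59 nM to 92 uM compound after 18 h at 37 C. The cells were GripTite HEK293 TR-UAS-bla in charcoal/dextran-stripped serum, with CCF4 ratio read-out and IC50 from Hill fits.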

[3] = target: Voltage-gated inwardly rectifying potassium channel KCNH2 (Homo sapiens) (UniProt Q12809); test: qHTS Assay for Small Molecule Inhibitors of the Human hERG Channel Activity (AID 588834); settings: U2OS BacMam hERG, FluxOR thallium flux fluorescence; series mostly up to 46.1 µM;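 further: lower thallium flux fluorescence means stronger hERG block; nearly all actives have a fitted effect of over 50% in size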; further: potency means the concentration at half of the fitted maximal effect
Sequence of Voltage-gated inwardly rectifying potassium channel KCNH2 (Homo sapiens) (Q12809 whole entry, looked up): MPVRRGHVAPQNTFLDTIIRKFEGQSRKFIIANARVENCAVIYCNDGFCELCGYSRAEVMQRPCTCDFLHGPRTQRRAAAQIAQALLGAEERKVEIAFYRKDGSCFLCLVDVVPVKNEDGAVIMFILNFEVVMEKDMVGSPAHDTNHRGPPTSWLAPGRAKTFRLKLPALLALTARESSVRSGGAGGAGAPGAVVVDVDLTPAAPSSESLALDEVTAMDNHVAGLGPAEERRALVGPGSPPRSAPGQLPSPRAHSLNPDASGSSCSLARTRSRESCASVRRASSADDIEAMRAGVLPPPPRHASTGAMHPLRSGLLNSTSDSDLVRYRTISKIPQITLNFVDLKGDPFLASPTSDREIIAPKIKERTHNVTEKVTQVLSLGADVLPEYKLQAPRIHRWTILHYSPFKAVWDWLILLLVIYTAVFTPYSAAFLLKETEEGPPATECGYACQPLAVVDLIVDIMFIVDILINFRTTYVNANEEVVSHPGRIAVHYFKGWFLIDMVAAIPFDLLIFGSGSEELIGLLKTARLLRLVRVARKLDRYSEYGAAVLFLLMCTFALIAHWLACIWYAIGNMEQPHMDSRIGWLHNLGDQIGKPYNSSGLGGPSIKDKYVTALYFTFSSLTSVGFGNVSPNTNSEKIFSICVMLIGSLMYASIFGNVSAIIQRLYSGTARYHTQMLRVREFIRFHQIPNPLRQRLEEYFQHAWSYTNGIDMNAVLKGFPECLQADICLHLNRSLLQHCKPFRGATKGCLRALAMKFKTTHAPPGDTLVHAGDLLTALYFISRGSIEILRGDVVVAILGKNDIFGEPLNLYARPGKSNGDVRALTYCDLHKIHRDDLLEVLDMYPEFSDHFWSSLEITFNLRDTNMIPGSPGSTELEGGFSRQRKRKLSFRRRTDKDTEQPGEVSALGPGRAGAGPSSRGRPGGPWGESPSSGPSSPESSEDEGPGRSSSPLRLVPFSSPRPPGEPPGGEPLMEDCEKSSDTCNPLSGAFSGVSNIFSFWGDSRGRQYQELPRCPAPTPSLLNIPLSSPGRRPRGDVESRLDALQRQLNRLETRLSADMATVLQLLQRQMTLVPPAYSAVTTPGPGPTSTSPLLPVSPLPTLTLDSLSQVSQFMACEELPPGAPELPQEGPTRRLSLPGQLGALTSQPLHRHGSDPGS
Procedure, shortened: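 hERG block measured as reduced thallium-dye (FluxOR) fluorescence after stimulation buffer addition, read over 2 min. Cells were hERG-BacMam-transduced U2OS exposed to compound ~10 min […]; concentration-response fitted with Hill equation for AC50.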

[4] = target: Luciferin 4-monooxygenase (Photinus pyralis) (UniProt P08659); test: Biochemical firefly luciferase enzyme assay for NPC (AID 624030);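 further: purified P. pyralis luciferase at 10 nM with luciferin and ATP substrate; 0% = DMSO and -100% = full luciferase inhibition by PTC124 control; nearly all actives have a fitted effect of over 70% in size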; settings: purified P. pyralis luciferase, luminescence, 5 min; series mostly up to 58.6 µM
Sequence of Luciferin 4-monooxygenase (Photinus pyralis) (P08659 whole entry, looked up): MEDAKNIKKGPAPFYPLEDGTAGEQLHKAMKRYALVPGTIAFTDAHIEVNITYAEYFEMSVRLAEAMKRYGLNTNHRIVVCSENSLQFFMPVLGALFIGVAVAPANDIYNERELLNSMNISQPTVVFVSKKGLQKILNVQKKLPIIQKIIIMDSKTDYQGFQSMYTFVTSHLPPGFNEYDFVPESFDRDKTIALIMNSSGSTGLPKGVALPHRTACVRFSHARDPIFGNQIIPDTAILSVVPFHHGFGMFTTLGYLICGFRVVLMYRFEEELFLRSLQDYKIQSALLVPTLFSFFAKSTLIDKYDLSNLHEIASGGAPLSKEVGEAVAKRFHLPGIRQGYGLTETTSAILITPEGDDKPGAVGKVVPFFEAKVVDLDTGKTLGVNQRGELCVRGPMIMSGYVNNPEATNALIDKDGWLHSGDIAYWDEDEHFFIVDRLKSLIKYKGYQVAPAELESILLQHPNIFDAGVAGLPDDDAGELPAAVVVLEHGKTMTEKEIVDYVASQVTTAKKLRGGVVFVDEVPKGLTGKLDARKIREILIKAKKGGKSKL
Procedure, shortened: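 Direct inhibition of firefly luciferase enzyme (10 nM final, 50 mM Tris Acetate) assessed by luminescence within 5 minutes. Percent activity scaled between DMSO and PTC124 positive control, with concentration-effect curves classified by fit quality and response.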

[5] = S16 Schwann cell PMP22 intronic element firefly luciferase assay (AID 624032); settings: S16 rat Schwann cells, PMP22 element FLuc, 24 h; series mostly up to 57.5 µM; further: nearly all actives have a fitted effect of over 30% in size; further: potency means the concentration at half of the fitted maximal effect
Procedure, shortened: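 Luciferase reporter of PMP22 intronic-element expression in stably transfected S16 rat Schwann cells, read by ONE-Glo luminescence after 24 h compound exposure at 37 C. Activity scaled between DMSO (0%) and positive-control PTC124; concentration-effect curves quality-classified.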

[6] = S16 Schwann cell PMP22 intronic element beta-lactamase assay (AID 624044; calls by dose curve;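 further: 0% = DMSO and -100% = potassium clavulanate positive control; nearly all actives have a fitted effect of over 15% in size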); settings: S16 rat Schwann cells, PMP22 element beta-lactamase FRET, 24 h; series mostly up to 38.3 µM
Procedure, shortened: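 Beta-lactamase reporter under a PMP22 intronic regulatory element in stable S16 rat Schwann cells; 24 h compound exposure. 460 nm blue signal normalized between DMSO (0%) and potassium clavulanate, with 535 nm FRET tracking viability; curves classed by r2 and response.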

[7] = S16 Schwann cell viability assay (CellTiter-Glo assay) (AID 624031); settings: S16 rat Schwann cells viability, 24 h; series mostly up to 57.5 µM;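 further: native untransfected S16 rat Schwann cells; cellular ATP luminescence as a viability measure; plate controls were DMSO-treated cells for no effect and cell-free wells for full effect; nearly all actives have a fitted effect of over 70% in size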
Procedure, shortened: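 Cells were seeded at 500-750 per well in phenol red-free DMEM with 10% FBS and left overnight. Compounds or DMSO were pinned in, incubation ran 24 h at 37 °C/5% CO2, then CellTiter-Glo reagent was added and luminescence measured.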

[8] = target: Glutaminase kidney isoform, mitochondrial (Homo sapiens) (UniProt O94925); test: qHTS for Inhibitors of Glutaminase (GLS): LOPAC Validation (AID 624146); settings: glutaminase enzyme activity inhibition; series mostly up to 46.1 µM; further: nearly all actives have a fitted effect of over 60% in size; further: potency means the concentration at half of the fitted maximal effect
Sequence of Glutaminase kidney isoform, mitochondrial (Homo sapiens) (O94925 whole entry, looked up, canonical isoform): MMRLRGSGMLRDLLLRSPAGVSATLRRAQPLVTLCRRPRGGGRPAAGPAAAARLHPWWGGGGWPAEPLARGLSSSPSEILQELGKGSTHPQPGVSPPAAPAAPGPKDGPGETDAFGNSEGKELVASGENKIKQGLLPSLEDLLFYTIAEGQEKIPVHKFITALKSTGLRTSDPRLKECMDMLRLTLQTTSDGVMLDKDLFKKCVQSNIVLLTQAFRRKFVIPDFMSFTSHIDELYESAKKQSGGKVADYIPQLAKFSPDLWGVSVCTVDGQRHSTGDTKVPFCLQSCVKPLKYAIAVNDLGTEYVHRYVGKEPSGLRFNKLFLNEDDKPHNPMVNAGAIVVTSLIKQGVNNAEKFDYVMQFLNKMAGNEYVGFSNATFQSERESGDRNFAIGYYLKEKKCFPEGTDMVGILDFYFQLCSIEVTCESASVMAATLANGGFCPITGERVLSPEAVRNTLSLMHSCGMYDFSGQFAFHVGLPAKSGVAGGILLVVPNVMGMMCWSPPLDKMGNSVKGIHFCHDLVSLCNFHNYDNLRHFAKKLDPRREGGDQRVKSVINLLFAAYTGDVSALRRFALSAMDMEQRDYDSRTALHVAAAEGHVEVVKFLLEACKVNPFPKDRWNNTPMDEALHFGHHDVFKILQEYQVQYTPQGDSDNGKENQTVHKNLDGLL
Procedure, shortened: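 hKGA; 45 mM KH2PO4 pH 8.2 + 0.02% Tween-20; cpd via pin tool; 1 mM Gln soln; GluOx/HRP/Amplex Red; RT 30 min; fluor. t0 & final.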

[9] = target: Glucagon-like peptide 1 receptor (Homo sapiens) (UniProt P43220); test: qHTS of GLP-1 Receptor Agonists: LOPAC Validation (AID 624148); settings: GLP-1R agonist cell assay; series mostly up to 46.1 µM;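 further: luminescence from a luciferase reporter switched on by cAMP; 0% is about no effect; higher luminescence signal means agonism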
Sequence of Glucagon-like peptide 1 receptor (Homo sapiens) (P43220 whole entry, looked up): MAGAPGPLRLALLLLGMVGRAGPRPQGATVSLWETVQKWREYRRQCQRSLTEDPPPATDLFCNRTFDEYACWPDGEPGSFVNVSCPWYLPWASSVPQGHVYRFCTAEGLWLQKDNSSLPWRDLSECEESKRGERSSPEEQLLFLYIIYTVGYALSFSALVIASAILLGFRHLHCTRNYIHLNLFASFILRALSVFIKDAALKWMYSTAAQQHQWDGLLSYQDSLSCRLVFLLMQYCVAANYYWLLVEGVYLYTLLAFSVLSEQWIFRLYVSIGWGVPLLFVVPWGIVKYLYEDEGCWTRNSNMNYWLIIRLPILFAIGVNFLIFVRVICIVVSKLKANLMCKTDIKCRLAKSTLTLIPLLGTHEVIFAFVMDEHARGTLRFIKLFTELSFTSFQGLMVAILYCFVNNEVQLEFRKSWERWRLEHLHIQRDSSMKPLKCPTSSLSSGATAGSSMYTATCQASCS
Procedure, shortened: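 Agonism scored as increased luciferase luminescence driven by cAMP in HEK293 clones carrying GLP-1R. Cells settled 12 hours, received compound for 4-6 hr at 37 deg C, 5% CO2, and were read after 12 min detection reagent at RT.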

[10] = qHTS of Trypanosoma Brucei Inhibitors: LOPAC Validation (AID 624147); settings: purified enzyme assay, luminescence, 45 min; series mostly up to 57.5 µM; further: 0% is about no effect
Procedure, shortened: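 Quantitative HTS: titrated library compounds versus trypanosomal pyruvate kinase in TEA buffer (pH 7.2) containing KCl, MgCl2, BSA and Tween-20. Reactions were initiated with ADP, 130 uM final. Kinase-Glo Plus luminescence was read after 45 min at RT.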

S=C=S
inactive: max response [1] 10.2% | activity change % (negative = inhibition) [2] 5.87% | Potency [3] | Potency [4] | Potency [5] | Potency [6]

Clc1ccccc1Cl
inactive: max response [1] 14.3% | Potency [3] | Potency [4] | Potency [7] | Potency [5] | Potency [6]

C=CCN=C=S
inactive: max response [1] 5.52% | Potency [3] | Potency [4] | Potency [7] | Potency [5] | Potency [6]

CCOC(=O)c1ccccc1C(=O)OCC
inactive: max response [1] 8.73% and 2.69% and 2.16% | activity change % (negative = inhibition) [2] 9.23% and -2.29% and -1.86% | Potency [3] | Potency [4] | Potency [7] | Potency [5]

ClC1C(Cl)C(Cl)C(Cl)C(Cl)C1Cl (stereo not drawn)
inactive: max response [1] -6.12% [middle of 4 runs] | activity change % (negative = inhibition) [2] 0.744% [middle of 4 runs] | Potency [3] | Potency [4] | Potency [5] | Potency [6]

CC[C@H](C)[C@H]1O[C@]2(C=C[C@@H]1C)C[C@@H]1C[C@@H](C/C=C(\C)[C@@H](O[C@H]3C[C@H](OC)[C@@H](O[C@H]4C[C@H](OC)[C@@H](O)[C@H](C)O4)[C@H](C)O3)[C@@H](C)/C=C/C=C3\CO[C@@H]4[C@H](O)C(C)=C[C@@H](C(=O)O1)[C@]34O)O2
active: Potency [1] 12.6 µM
inactive: Potency [3]

CCCCCl
inactive: max response [1] 21% | Potency [3] | Potency [4] | Potency [5] | Potency [6]

CC(C)(C)c1cc(O)ccc1O
inactive: max response [1] 0.473% and -17.4% | Potency [3] | Potency [4] | Potency [7] | Potency [6]
active: Potency [5] 7.21 µM and 28.7 µM

C[C@H]1CCC[C@H](O)CCCCCc2cc(O)cc(O)c2C(=O)O1
inactive: max response [1] -34.3% | Potency [3] | Potency [4] | Potency [6]

O=c1[nH]c(=O)n(Cl)c(=O)n1Cl
inactive: Potency [4] | Potency [5] | Potency [6]

O=C(O)c1cc[c]([Hg][Cl])cc1
inactive: outcome [9]
active: Potency [8] 3.55 µM

NNC(N)=O
inactive: Potency [8] | Potency [10] | outcome [9]

CNC(C)C(O)c1ccc(O)cc1 (stereo not drawn)
active: Potency [5] 2.28 µM
inactive: Potency [3] | Potency [4] | Potency [6]

FC(F)OC(F)(F)C(F)Cl (stereo not drawn)
inactive: Potency [3] | Potency [4] | Potency [7] | Potency [5] | Potency [6]

CN1[C@@H]2CC[C@H]1CC(OC1c3ccccc3CCc3ccccc31)C2 (stereo partly drawn)
active: Potency [3] 8.91 µM
inactive: Potency [4] | Potency [5] | Potency [6]

O=C1CN(O)C(c2ccccc2)=c2cc(Cl)ccc2=N1
inactive: Potency [3] | Potency [4] | Potency [7] | Potency [5] | Potency [6]
